Test results published in the supplement of paper PMC13380429.
A number with no mark means an inactive call.

Tested on: Vero E6 infected with SARS-CoV-2
Test: inhibition of SARS-CoV-2 cytopathic effect; higher = more antiviral protection, active = above 15
Settings: 48 h

SMILES	inhibition of SARS-CoV-2 cytopathic effect (1 nM)	inhibition of SARS-CoV-2 cytopathic effect (8.33 nM)	inhibition of SARS-CoV-2 cytopathic effect (100 nM)	inhibition of SARS-CoV-2 cytopathic effect (833.33 nM)	inhibition of SARS-CoV-2 cytopathic effect (10000 nM)
Oc1cccc(O)c1 [resorcinol]	-6.66%	-5.24%	-4.73%	-2.6%	-2.66%
O=C(C[S+]([O-])Cc1ccco1)NC/C=C\COc1cc(CN2CCCCC2)ccn1 (stereo not given) [lafutidine]	-0.4%	5.21%	1.21%	5.01%	3.05%
NC1=NC(=O)N([C@H]2C[C@H](O)[C@@H](CO)O2)CN1	-1.14%	-2.12%	0.08%	0.71%	-0.27%
Oc1cccc(-c2nc(N3CCOCC3)c3oc4ncccc4c3n2)c1	-0.17%	0.46%	-0.59%	-6.22%	-7.96%
CC[C@H]1CN2CCc3cc(OC)c(OC)cc3[C@@H]2C[C@@H]1C[C@H]1NCCc2cc(OC)c(OC)cc21 [emetine]	1.59%	2.17%	36.2% (active)	11.6%	-11.1%
COC(=O)N[C@H](C(=O)N1CCC[C@H]1c1nc(-c2ccc3c(c2)O[C@@H](c2ccccc2)n2c-3cc3cc(-c4c[nH]c([C@@H]5CCCN5C(=O)[C@@H](NC(=O)OC)C(C)C)n4)ccc32)c[nH]1)C(C)C [elbasvir]	1.03%	1.52%	0.09%	-1.19%	-4.27%
CNCCC(Oc1ccccc1OC)c1ccccc1 (stereo not given) [nisoxetine]	-1.97%	0.21%	4.4%	7.73%	-0.07%
COc1ccc2cc(-c3cc(-c4cc(Cl)cc(Cl)c4)nn3[C@@H](C)c3ccc(C(=O)NCCC(=O)O)cc3)ccc2c1	-1.85%	-0.02%	0.97%	4.66%	4.95%
C/C=C(/C)C(=O)O[C@H]1[C@H](OC(C)=O)[C@@]2(CO)C(CC1(C)C)C1=CCC3[C@@]4(C)CCC(O[C@@H]5O[C@H](C(=O)O)[C@@H](O[C@@H]6O[C@H](CO)[C@@H](O)[C@H](O)[C@H]6O)[C@H](O)[C@H]5O[C@@H]5O[C@H](CO)[C@@H](O)[C@H](O)[C@H]5O)[C@](C)(CO)C4CC[C@@]3(C)[C@]1(C)C[C@H]2O.C/C=C(\C)C(=O)O[C@H]1[C@H](OC(C)=O)[C@@]2(CO)C(CC1(C)C)C1=CCC3[C@@]4(C)CCC(O[C@@H]5O[C@H](C(=O)O)[C@@H](O[C@@H]6O[C@H](CO)[C@@H](O)[C@H](O)[C@H]6O)[C@H](O)[C@H]5O[C@@H]5O[C@H](CO)[C@@H](O)[C@H](O)[C@H]5O)[C@](C)(CO)C4CC[C@@]3(C)[C@]1(C)C[C@H]2O (stereo not given in full) [escin]	-2.05%	-1.77%	-0.38%	-4.84%	-27.8%
CCCOc1ccc2c(c1)CC[C@@H]1[C@@H]2CC[C@]2(C)[C@@H](OC)CC[C@@H]12 [promestriene]	-1.76%	-1.33%	-0.65%	-2.33%	-2.79%
Cn1nnc2c(C(N)=O)ncn2c1=O [temozolomide]	0.73%	-1.46%	-0.92%	-0.44%	-1.79%
NC(=O)c1[nH]cnc1O	0.65%	1.77%	0.2%	-1.72%	3.24%
CCCCCCCCCCCCC/C=C/[C@@H](O)[C@@H](N)CO[P@](=O)(O)OCC[N+](C)(C)C [sphingosylphosphorylcholine]	-0.9%	-2.99%	3.74%	-2.02%	3.54%
O=C1NC(=O)C(=Cc2ccc(-c3ccc(F)cc3)o2)S1 (stereo in doubt)	-2.32%	0.24%	-0.68%	0.32%	1.47%
O=C(OCC(COC(=O)c1cccnc1)(COC(=O)c1cccnc1)COC(=O)c1cccnc1)c1cccnc1 [niceritrol]	-3.51%	-0.29%	2.18%	0.03%	6.17%
